High-throughput results: PubChem BioAssay, National Center for Advancing Translational Sciences (NCATS)
Tau fibril FP = blocks human tau fibril formation measured by polarization | P10636 | K18 P301L tau heparin fibrillization, Alexa594 FP, 6 h | Potency, µM (top dose mostly 57.7 µM), for inactives: at the top dose activity, negative = inhibition, hits mostly inhibitors | 0.39% of 280,000 active | AID 1468; further: potency means the concentration at half of the fitted maximal effect; nearly all actives have a fitted effect of over 55% in size
Target sequence (P10636 561-689 P618L limits assumed): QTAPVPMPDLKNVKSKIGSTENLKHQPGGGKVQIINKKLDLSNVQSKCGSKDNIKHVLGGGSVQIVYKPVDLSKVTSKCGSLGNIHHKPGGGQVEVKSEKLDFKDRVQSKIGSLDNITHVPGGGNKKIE
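Heparin (20 uM) drove fibril formation of recombinant tau K18 P301L, 15 uM unlabeled with 0.24 uM Alexa 594 label, for 6 hr at 37 C in 100 mM sodium acetate pH 7. Fluorescence polarization (555/632 nm) read 1 hr after 30 uM ThT.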
Tau ThT inhib = inhibitors of human tau fibril formation, thioflavin T binding | recombinant tau K18 P301L, heparin-induced fibrillization, ThT fluorescence | Potency, µM (top dose mostly 57.4 µM), without a hit: at the top dose activity, negative = inhibition, actives largely listed as inhibitors | 2.1% of 270,000 active | AID 1460; further: potency means the concentration at half of the fitted maximal effect; nearly all actives have a fitted effect of over 55% in size
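Recombinant human tau K18 fragment […] carrying P301L, 15 uM unlabeled plus 0.24 uM Alexa 594-labeled, was fibrillized with 20 uM heparin in 100 mM sodium acetate pH 7 for 6 hr at 37 C; 30 uM ThT fluorescence read after 1 hr.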
PNC assembly inh = perinucleolar compartment assembly inhibition; PC3M PTB-GFP, PNC prevalence imaging, 16 h; stronger effect = lower value; activity change (PNC), negative = inhibition, % at 10 µM; 3.1% of 140,000 active; AID 2417;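 active means readout at or below -70, meaning at least 70% loss of cells showing the perinucleolar compartment, a nuclear body marking cancer cells; inconclusive means readout between -30 and a set limit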;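 further: plate controls were DMSO wells for no effect and camptothecin positive control wells for full effect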
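Compounds are pinned in duplicate onto adhered PC3M cells stably expressing GFP-tagged PTB and incubated 16 h at 37 C. Cells are then fixed, nuclei stained with Hoechst, and PNC-positive cells counted.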
TRb-SRC2 inh = TRbeta-SRC2 interaction inhibition; AID 1469; 0.065% of 280,000 active; P10828; TRbeta-SRC2 peptide binding, fluorescence polarization; receptor liganded with 1 µM T3; Potency, µM (series often up to 106 µM), inactives show at the highest dose activity change, negative = inhibition, hits mostly inhibitors;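 further: potency means the concentration at half of the fitted maximal effect; plate controls were bound peptide for no effect and peptide without receptor for full effect; nearly all actives have a fitted effect of over 50% in size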
Target sequence (P10828 whole entry, looked up): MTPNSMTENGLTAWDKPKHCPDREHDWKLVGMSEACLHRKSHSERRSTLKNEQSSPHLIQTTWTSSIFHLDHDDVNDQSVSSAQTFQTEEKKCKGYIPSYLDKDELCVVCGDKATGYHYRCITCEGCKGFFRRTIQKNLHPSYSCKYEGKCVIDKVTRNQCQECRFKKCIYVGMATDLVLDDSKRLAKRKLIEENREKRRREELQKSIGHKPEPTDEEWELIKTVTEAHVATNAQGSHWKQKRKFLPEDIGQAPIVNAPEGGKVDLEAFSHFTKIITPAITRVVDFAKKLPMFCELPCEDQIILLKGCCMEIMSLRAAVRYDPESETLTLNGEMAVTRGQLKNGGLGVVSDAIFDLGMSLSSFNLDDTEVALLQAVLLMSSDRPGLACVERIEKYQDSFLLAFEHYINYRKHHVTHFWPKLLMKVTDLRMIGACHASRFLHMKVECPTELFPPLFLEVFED
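Each compound concentration gave % activity, normalized to unbound and bound Texas Red SRC2 controls, from polarization read after 5 hr ambient incubation with T3-loaded human TRb LBD.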
TR SRC2 fluor cs = alters Texas Red total fluorescence, flagging assay interference; 0.29% of 280,000 active; TRb/SRC2 Texas Red total fluorescence interference; Potency, µM (top dose mostly 106 µM), for inactives: top-dose fluorescence change, negative = quenching; active means well fitted curve in either direction with a large enough effect; inconclusive means small, poorly fitted or top-dose-only effect; further: potency means the concentration at half of the fitted maximal effect
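Human TRb ligand-binding domain at 0.6 uM with 20 nM Texas Red SRC2 peptide in Tris buffer containing 1 uM T3 and 5% DMSO, incubated with compound 5 h at ambient temperature. Total fluorescence (555/632 nm) calculated as parallel + 2 × perpendicular.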
Tau fluor cs = counter-screen for tau fibril formation inhibitors; tau K18 P301L (four-repeat tau fragment) Alexa594 fluorescence, heparin fibrillization; Potency, µM (top dose mostly 57.7 µM), without a hit: at the highest dose activity change, negative = decrease; 0.93% of 280,000 active; AID 1463; further: potency means the concentration at half of the fitted maximal effect; nearly all actives have a fitted effect of over 55% in size
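Human K18 P301L tau (15 uM unlabeled plus 0.24 uM Alexa 594-labeled, final) in 100 mM sodium acetate pH 7 was mixed with compound and 20 uM heparin and incubated 6 hr at 37 C.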
The depositor's hits bear a star; ? = inconclusive; nt = not tested or not shown; [ ] = remark or other dose. Hits are enriched below; roughly 4.6% of the tested compounds scored in any of these assays. Unless noted, the call rests on the fitted dose curve; in most records, active means well fitted curve in the direction sought with a large enough effect; inconclusive means small, poorly fitted or top-dose-only effect, or another doubt; inactive means no such curve, though single readings can be large; an effect the other way counts as inactive or inconclusive. Unless noted, on the % scale 0 is the no-effect control and ±100 the full control effect.

SMILES	Tau fibril FP	Tau ThT inhib	PNC assembly inh	TRb-SRC2 inh	TR SRC2 fluor cs	Tau fluor cs
O=C(CSc1nc2ccccc2n1S(=O)(=O)c1cccc([N+](=O)[O-])c1)NCCc1ccccc1	-8%	-16%	-113*	-9%	-4%	-17%
O=C(Nc1nc(-c2nc3ccccc3s2)cs1)c1ccc(S(=O)(=O)N2CCOCC2)cc1	3%	?	?	2%	1%	?
C#CCn1c(S(=O)(=O)Cc2ccc(F)cc2)nc(-c2ccccc2)c1-c1ccccc1	4%	-10%	-106*	-5%	0%	-12%
CN(C)c1nc(N/N=C/c2ccccc2O)nc(Nc2ccc(F)cc2)n1	?	?	nt	6%	-2%	8.9µM*[quencher]
Oc1cccc(/C=N/c2c(-c3ccco3)nc3ccccn23)c1	?	?	-8	10%	-1%	?
Nc1c(S(=O)(=O)c2ccccc2)c2nc3ccccc3nc2n1/N=C/c1ccco1	-8%	28µM*	38	?	-24%	?
Cc1cccc2sc(NC(=O)CN(C)S(=O)(=O)c3cccs3)nc12	?	-17%	-17	8%	1%	?
Cc1ccccc1C(=O)Oc1ccccc1C(=O)N1CCOCC1	-3%	-10%	18	-4%	-7%	-3%
Cc1cccc(C(=O)Nc2nc(-c3ccc(Br)cc3)ns2)c1	-13%	-5%	nt	-1%	2%	-9%
N#CCSc1nc2ccccc2c(=O)n1CCCC(=O)NCc1ccco1	-7%	-6%	nt	-3%	-3%	-6%
O=C1C=CC(=O)N1CCCCCCN1C(=O)C=CC1=O	25µM*	?	?	-3%	-1%	-21%
Cc1ccccc1OCc1ccc(-c2nc(C#N)c(N3CCN(C)CC3)o2)o1	17%	-12%	nt	1%	8%	-23%
COc1ccccc1NS(=O)(=O)c1ccc(N/N=C/c2ccccc2OCC(=O)O)c([N+](=O)[O-])c1	1%	10µM*	nt	3%	-16%	?
O=C(Nc1ccc(F)cc1)Oc1ccc[nH]c1=O	1%	nt	nt	3%	0%	0%
CCN(C(=O)COC(=O)c1ccc(Cl)nc1)C1CCS(=O)(=O)C1 (stereo not given)	-3%	-3%	nt	0%	0%	-4%
CCOC(=O)C[C@@H](CC(C)=O)C(=O)OCC	-1%[11.6 µM]	-6%[11.5 µM]	nt	3%[11.2 µM]	1%[11.2 µM]	-2%[11.6 µM]
O=c1/c(=C\c2cccc(O)c2)sc2nc(-c3ccccc3)c(-c3ccccc3)n12	25µM*	11µM*	nt	0%	-3%	?
O=C1CCCC2=C1C1(O)C(=O)c3ccccc3C1(O)O2 (stereo not given)	?	3.5µM*	4	-29%	1%	-15%
NC(=O)COc1ncn(-c2ccccc2)n1	?	0%	-112*	-17%	1%	0%
COCCCN1C(=O)C(=O)/C(=C(/O)c2ccc(C)cc2)C1/C=C/c1ccccc1 (stereo not given)	6%	-1%	nt	-1%	-2%	7%
COc1cc(N/N=C(\C)c2ccc(O)c(C)c2)nc(-c2ccccc2)n1	?	?	nt	3%	-1%	8.9µM*[quencher]
C=CCON1C(=O)c2ccccc2C1=O	-17%	0%	-111*	-14%	-1%	-8%
Cc1cc(NS(=O)(=O)c2ccc(NC(=O)COc3ccccc3Cl)cc2)no1	4%	1%	26	-9%	-3%	4%
COc1ccccc1OC(=O)c1ccc2nsnc2c1	4%	-4%	-81*	-12%	0%	-4%
O=C(CCS(=O)(=O)Cc1ccccc1)N1CCN(c2ccc([N+](=O)[O-])cc2)CC1	-5%	?	nt	2%	-5%	-15%
SMILES	Tau fibril FP	Tau ThT inhib	PNC assembly inh	TRb-SRC2 inh	TR SRC2 fluor cs	Tau fluor cs
CCN(CCCNC(=O)c1cc2c(=O)n(C)c3ccccc3c2s1)c1ccccc1	-2%	-3%	nt	5%	-3%	?
CC(=O)N(Cc1ccccc1)c1ccc(C(=O)O)cc1	2%	0%	-85*	3%	1%	-2%
CN1C(=O)SC(Nc2ccccc2C(=O)O)C1=O (stereo not given)	-2%	-20%	-1	-2%	-3%	-14%
O=C(/C(=C/O)N=Nc1ccccc1)c1cccs1	5%	28µM*	nt	5%	-5%	-14%
COc1ccc(-c2nc(-c3ccc4c(c3)OCO4)[nH]c2-c2ccc(OC)cc2)cc1	2%	2%	62	-3%	-1%	1%
Brc1ccc(C2C3=C(Nc4ncnn42)c2ccccc2OC3c2ccncc2)cc1 (stereo not given)	-5%	-15%	37	-10%	-1%	-13%
CCn1c(CNC(=O)c2ccco2)nnc1SCC(=O)Nc1ccc(Br)cc1F	-7%	-16%	-10	-4%	1%	-13%
COc1ccc(-n2c(O)c(C=Nc3ccccc3)c3ccccc3c2=O)cc1	-6%	-5%	nt	2%	-4%	-11%
NS(=O)(=O)c1ccc(NC2=CC(c3ccc([N+](=O)[O-])cc3)N(c3ccc(S(N)(=O)=O)cc3)C2=O)cc1 (stereo not given)	-14%	?	nt	-1%	-7%	13µM*[quencher]
CCOC(=O)N1CCN(c2ccccc2O)CC1	-4%	-18%	43	-1%	0%	-7%
COc1ccc(NS(=O)(=O)c2ccc3[nH]c4c(c3c2)CCCCCC4)cc1	0%	15%	nt	1%	-1%	5µM*[quencher]
O=C1OC(Nc2ccc3c(c2)OCO3)c2ccccc21 (stereo not given)	?	13µM*	27	5%	-2%	?
C=CC[n+]1c(-c2ccc(Cl)cc2Cl)csc1Nc1c(C)n(C)n(-c2ccccc2)c1=O	-3%	?	nt	3%	2%	-26%
O=[N+]([O-])c1cccnc1N1CCOCC1	10%	-2%	?	-13%	2%	5%
CC1CC1C(=O)OCC(=O)Nc1ccc(N=Nc2ccccc2)cc1 (stereo not given)	?	7.9µM*	?	-2%	8%	?
O=C(O)C1Nc2c(C(=O)N3CCOCC3)cccc2C2C=CCC12 (stereo not given)	?	14µM*	?	-6%	20%	?
COc1ccc(CCNC(=O)c2cc(-c3ccc(Cl)cc3)on2)cc1OC	-9%	-9%	nt	-4%	?	-7%
CCOC(=O)N1CCC(=C(C#N)C(=O)Nc2cc(OC)ccc2OC)CC1	-5%	-12%	?	-1%	1%	-9%
COc1ccc(NC(=O)CN(C)S(=O)(=O)c2ccc3[nH]c4c(c3c2)CCCC4)cc1Cl	5%	-9%	nt	8%	-15%	14µM*[quencher]
O=C(O)CCN1C(=O)C(=C2CCCCCC2)SC1=S	-6%	-10%	?	2%	3%	-2%
c1cnc(-c2noc(CN3CCN(C4C5CC6CC(C5)CC4C6)CC3)n2)cn1 (stereo not given)	-2%	-5%	nt	3%[53 µM]	-1%[53 µM]	-8%
COc1cccc(OCc2cc(/C=N/Nc3ccc(C(=O)O)cc3)ccc2OC)c1	4%	?	nt	5%	-6%	11µM*[quencher]
